GDH-TPI inh = counter-screen for M. tuberculosis FBA inhibitors: GDH-TPI coupled enzymes; GDH-TPI coupled enzyme counterscreen, NADH absorbance; inhibition, % at 4.8 µM; 1.2% of 360,000 active; AID 588335; in the data active = inhibition above about 30%;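 also: 0% = DMSO wells and 100% = wells lacking the enzyme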
Mtb UGM inh = blocks M. tuberculosis UGM enzyme. purified UGM, fluorescence polarization probe displacement. 0.06% of 320,000 active. inhibition, % at 10 µM. P9WIQ1; in the data active = inhibition above about 10%, passing the limit was not always enough
FadD28 FP inh = blocks FadD28 binding to the bisubstrate probe | fluorescence polarization | 0.22% of 360,000 active | AID 588549 | inhibition, % at 12.5 µM; in the data active = inhibition above about 8.5%, passing the limit was not always enough
Mtb FBA inh = inhibitors of M. tuberculosis fructose-bisphosphate aldolase. purified M. tuberculosis FBA, fluorescence read-out. 2.3% of 360,000 active. inhibition, % at 1 µM. AID 588726; in the data active = inhibition above about 27%;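 also: 0% = vehicle and 100% = reference inhibitor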
Mtb hypoxia inh = inhibitors of hypoxia-regulated fluorescent reporter in Mycobacterium tuberculosis. M. tuberculosis hypoxia-regulated fluorescent reporter, fluorescence. fluorescence inhibition, % (no concentration beside the values). 0.1% of 300,000 active. AID 1159583; in the data active = fluorescence inhibition mostly above about 23%, no sharp cut-off; inactive = mostly below about 17%
Rv3671c protease = inhibitors of M. tuberculosis serine protease Rv3671c | P9WHR9 | inhibition, % at 5.96 µM | 0.048% of 320,000 active | AID 2606; in the data active = inhibition above about 38%;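 also: extracellular domain of Rv3671c used as enzyme; 0% = enzyme with DMSO and 100% = no enzyme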
Target sequence (P9WHR9 whole entry, looked up, the tested form may be a part): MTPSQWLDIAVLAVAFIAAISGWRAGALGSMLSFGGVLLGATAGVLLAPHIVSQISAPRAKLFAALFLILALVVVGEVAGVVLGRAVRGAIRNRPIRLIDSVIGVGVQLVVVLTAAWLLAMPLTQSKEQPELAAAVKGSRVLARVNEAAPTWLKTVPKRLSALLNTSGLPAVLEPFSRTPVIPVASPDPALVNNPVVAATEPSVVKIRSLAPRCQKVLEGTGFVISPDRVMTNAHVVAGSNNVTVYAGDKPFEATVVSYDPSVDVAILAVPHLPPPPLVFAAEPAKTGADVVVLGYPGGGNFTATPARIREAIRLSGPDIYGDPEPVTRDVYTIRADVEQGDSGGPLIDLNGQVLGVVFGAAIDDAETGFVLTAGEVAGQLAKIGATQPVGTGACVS
* = called active by the depositor; / = no result shown; + = active, no number. In the library only some 3.5% were active in any assay of this set; here they are far more common.

SMILES | GDH-TPI inh | Mtb UGM inh | FadD28 FP inh | Mtb FBA inh | Mtb hypoxia inh | Rv3671c protease
COc1ccc(/C=C(/NC(=O)c2ccccc2)C(=O)N/N=C/c2sccc2C)cc1 | 52* | -1 | 0 | -1 | / | 0
Nc1ccc(Oc2ccc([N+](=O)[O-])cc2[N+](=O)[O-])cc1 | 33* | -1 | 0 | 3 | 3 | 1
COc1ccccc1NS(=O)(=O)c1cccc(C(=O)N/N=C/c2ccc(N3CCOCC3)cc2)c1 | 34* | 4 | -1 | 1 | / | 0
Cc1c(CC(=O)O)c(=O)oc2cc(OCc3ccc(Cl)cc3)ccc12 | 18 | 2 | -1 | 126* | 6 | -5
C[n+]1ccc(-c2ccccc2)c2ccccc21 | 15 | -2 | -2 | 143* | 7 | 8
O=C(CS(=O)(=O)Cc1ccccc1)Nc1ccc(S(=O)(=O)N2CCOCC2)cc1 | -4 | -2 | -1 | -2 | 8 | -6
O=C(CC(=O)c1ccccc1)CS(=O)(=O)c1ccccc1 | 41* | / | -4 | -4 | 17 | /
Cc1cc(C)c(-c2cc(NC(=O)COC(=O)c3ccc(C#N)cc3)n(-c3ccccc3)n2)cc1C | -3 | -1 | -2 | -1 | 2 | -51
CCC(Cc1ccccc1)=NNC(=O)c1cccc(Br)c1 | / | / | / | / | 8 | /
Cc1ccc(C)c(S(=O)(=O)Nc2ccc(S(=O)(=O)Nc3ncccn3)cc2)c1 | 1 | 0 | -3 | -4 | 0 | 2
CCCOc1ccc(C(O)=C2C(=O)C(=O)N(CCCOC)C2c2cccnc2)cc1 (stereo not given) | / | / | / | / | -6 | /
CC(=O)c1ccc(-c2ccc(C3C4C=CCC[C@@]4(C)C(=O)N3Cc3ccccc3)c(F)c2)cc1 (stereo not given in full) | / | / | / | / | 1 | /
O=C(CSc1nnc(CNC(=O)c2c(F)cccc2Cl)o1)Nc1ccc2c(c1)OCO2 | -3 | -3 | 0 | 95* | -3 | -1
Cc1c(C(=O)N2CCC(C)CC2)sc2ncnc(N(C)c3ccccc3)c12 | 35* | -5 | 0 | 0 | 15 | 1
CC(/C=C/c1ccccc1F)=NNC(=O)C(C)C | / | / | / | / | -5 | /
CSc1ccccc1NC(=O)CON=C(C)c1cc2ccccc2o1 | / | / | / | / | 10 | /
Cc1ccc(NC(=O)CN2C(=O)SC(=Cc3cc(C)n(-c4cccc(C(=O)O)c4)c3C)C2=O)cc1 | / | / | / | / | 4 | /
CN(C)c1ccc(C=Nc2ccccc2)cc1 | 46* | 1 | -1 | 1 | -2 | 1
O=C(Nc1ccccc1[N+](=O)[O-])C1=C(O)CCn2c1nc1ccccc12 | 39* | 1 | -1 | 1 | 11 | 4
COc1ccc(C=NNC(=O)C(=O)NCc2cccnc2)cc1 | / | / | / | / | 2 | /
CCOc1ccc(/C=N/Nc2cc(N3CCOCC3)nc(C)n2)c(O)c1 | 34* | 1 | 0 | 5 | / | 11
CC1CN(C(C)CO)C(=O)c2cc(NS(C)(=O)=O)ccc2OC1CN(C)Cc1ccc(C(=O)O)cc1 (stereo not given) | / | / | / | / | 10 | /
Cc1cc2n(c(=O)c1C#N)CCCN2c1ccccc1 | 58* | 0 | 0 | 4 | 3 | 3
COc1ccccc1-c1nnc2n1N=C(c1ccc(O)c(O)c1)CS2 | 36* | -1 | -1 | -5 | 3 | 21
CC(=O)CC1c2cc(C(F)(F)F)ccc2S(=O)(=O)N1C1CCCCC1 (stereo not given) | / | / | / | / | 0 | /
SMILES | GDH-TPI inh | Mtb UGM inh | FadD28 FP inh | Mtb FBA inh | Mtb hypoxia inh | Rv3671c protease
COc1ccc(OCC(=O)NN=C/C(C)=C/c2ccco2)c(Br)c1 | / | / | / | / | 7 | /
COc1ccc(C=NNC(=O)CCCC(=O)NN=Cc2ccc(OC)c(OC)c2)cc1OC | 17 | / | -3 | -4 | / | /
COCCn1cc(C(=O)N2CCC(C)CC2)c2c3ccccc3n(C)c2c1=O | -3 | 1 | -3 | 43* | 2 | -4
O=C(O)C1Cc2ccccc2CN1C(=O)COc1ccc(Cl)cc1 (stereo not given) | 1 | 0 | 1 | 0 | 10 | -3
O=C(CN1CCOCC1)NN=Cc1ccc(C(=O)O)cc1 | / | / | / | / | 2 | /
CN1/C(=C/C=Nn2cnnc2)C(C)(C)c2ccccc21 | / | / | / | / | 7 | /
Oc1cccc(Nc2nc(O)c(/C=C3\C=Nc4ccccc43)s2)c1 | 41* | 2 | -1 | 5 | -12 | -28
COc1cc(-c2nc3ccc(N4CCN(C)CC4)cc3[nH]2)cc(OC)c1OC | 11 | -1 | -2 | + | 14 | 6

Assay outcomes as filed in PubChem.
